The list is not random: actives were taken first. Their share in the collection is about 3.1%.
Mito fusion act = blocks mitochondrial division or promotes mitochondrial fusion. S. cerevisiae fusion-defective mutant growth rescue, CellTiterGlo 48 h. actives 0.23% (n = 320,000). Potency, µM (titrated, usually from 46.1 µM), actives largely listed as activators; further: nearly all actives have a fitted effect of over 45% in size
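Yeast fusion mutant, YPEG (non-fermentable carbon), compound, 48 h at 37C non-permissive; CellTiterGlo added, 10 min RT, luminescence read. Rescued growth = division inhibition.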
A549 viability = counter-screen for Nrf2 inhibitors: cytotoxicity in A549 cells. Potency, µM (highest dose often 46 µM), usual class: inhibitors. A549 ARE-Fluc cells, CellTiter-Fluor viability, 18-24 h. AID 504648. actives 0.16% (n = 390,000)
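A549 ARE_Fluc cells in 5% FBS OPTI-MEM were exposed to compounds in concentration-response for 18-24 h at 37 deg C. Viability was read by CellTiter-Fluor fluorescence (Ex 405/Em 525) after 30 min, before the luciferase read.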
IDH1 R132H inh = human IDH1 R132H inhibition | O75874 | IDH1-R132H enzyme, NADPH consumption, diaphorase/resazurin fluorescence | Potency, µM (doses to about 76.6 µM), hits mostly inhibitors | actives 0.093% (n = 390,000); further: nearly all actives have a fitted effect of over 65% in size
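IDH1-R132H (0.5 ug/mL dispensed) in pH 7.5 Tris buffer was preincubated 30 min with compound, then given a substrate mix of 0.016 mM NADPH and 2 mM alpha-KG for 80 min at room temperature; remaining NADPH was read by diaphorase/resazurin fluorescence.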
Nrf2 block = inhibitors of Nrf2 signaling. Potency, µM (top dose mostly 46 µM), hits mostly inhibitors. actives 2.1% (n = 360,000). A549 ARE-Fluc reporter, luciferase luminescence, 18-24 h; further: nearly all actives have a fitted effect of over 60% in size
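Nrf2 function is reported as luminescence of an ARE-controlled luciferase in A549 cells. Compounds were tested at several concentrations, and a CellTiter-Fluor read on the same wells flagged cytotoxicity.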
TrxR1 inh = inhibitors of rat thioredoxin reductase 1; O89049; recombinant rTrxR1, NADPH fluorescence consumption, selenite substrate; Potency, µM (highest dose often 114 µM), most hits filed as inhibitors; actives 1% (n = 390,000); AID 588453; further: nearly all actives have a fitted effect of over 65% in size
Target sequence (O89049 whole entry, looked up): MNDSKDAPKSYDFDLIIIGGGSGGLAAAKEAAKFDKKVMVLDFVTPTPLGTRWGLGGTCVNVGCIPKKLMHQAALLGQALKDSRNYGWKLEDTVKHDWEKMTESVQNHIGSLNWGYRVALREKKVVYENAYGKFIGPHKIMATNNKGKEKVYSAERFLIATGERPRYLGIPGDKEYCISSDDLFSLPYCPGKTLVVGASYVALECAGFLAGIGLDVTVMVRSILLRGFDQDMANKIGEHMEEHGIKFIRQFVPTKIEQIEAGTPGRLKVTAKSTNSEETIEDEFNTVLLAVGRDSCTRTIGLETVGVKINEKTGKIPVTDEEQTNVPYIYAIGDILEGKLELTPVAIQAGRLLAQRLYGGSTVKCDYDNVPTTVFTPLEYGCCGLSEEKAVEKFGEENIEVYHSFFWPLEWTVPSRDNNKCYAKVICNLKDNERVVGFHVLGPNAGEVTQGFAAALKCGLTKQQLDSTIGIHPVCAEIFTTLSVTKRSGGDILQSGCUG
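Rat TrxR1 (90 nM in the dispensed reagent) was pre-reduced with 400 uM NADPH for 5 min at room temperature, then incubated with compound for 15 min. After 400 uM selenite was added, NADPH fluorescence (Ex 340/Em 450 nm) was followed for 8 min.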
TrxR1 substrate = substrates of rat thioredoxin reductase 1; O89049; purified TrxR1 substrate turnover, NADPH consumption readout; Potency, µM (titrated, usually from 114 µM); actives 0.01% (n = 390,000); AID 588456; further: nearly all actives have a fitted effect of over 50% in size
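Rat TrxR1, dispensed at 90 nM, was prereduced with 400 uM NADPH (final) for 5 min at ~22 deg C, then incubated with compound 15 min before 400 uM selenite. A first-read NADPH fluorescence drop versus no-compound background flagged substrates.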
Hits are given with their value; [ ] = another dose, or the depositor's remark. The call rests on the fitted dose curve; in most records, active means well fitted curve in the direction sought with a large enough effect; inconclusive means small, poorly fitted or top-dose-only effect, or another doubt; inactive means no such curve, though single readings can be large; an effect the other way counts as inactive or inconclusive.

Screening CCOC(=O)c1[nH]nc(-c2c(O)cc(C)cc2O)c1-c1csc(C)n1 returned Mito fusion act inactive, A549 viability inactive, IDH1 R132H inh inactive, Nrf2 block inactive, TrxR1 inh inactive and TrxR1 substrate inactive.
CCN(C(=O)c1sc2nc3n(c(=O)c2c1C)CCCCC3)c1ccc(OC)cc1 was read as A549 viability inactive, IDH1 R132H inh inactive, Nrf2 block inactive, TrxR1 inh 71µM and TrxR1 substrate inactive.
`COc1cc(OC)c(OC)cc1CNC(=O)c1ccc(COc2ccccc2)cc1` gave Mito fusion act inactive, A549 viability inactive, IDH1 R132H inh inactive, Nrf2 block 16.4µM, TrxR1 inh inactive and TrxR1 substrate inactive.
Screening CCC(C)(C)NC(=O)C1CCCN(S(=O)(=O)c2ccc3c(c2)CC(C)N3C(=O)C2CC2)C1 (stereo not drawn) returned Mito fusion act 11µM, A549 viability inactive, IDH1 R132H inh inactive, Nrf2 block inconclusive, TrxR1 inh inactive and TrxR1 substrate inactive.
For Cc1cc(NC(=O)CSc2nnc(COc3ccccc3)n2Cc2ccco2)no1 the results were Mito fusion act inactive, A549 viability inactive, IDH1 R132H inh inactive, Nrf2 block inactive, TrxR1 inh inactive and TrxR1 substrate inactive.
`CCOc1ccc(CNC(=O)C2CCN(c3nnc(-n4c(C)ccc4C)s3)CC2)cc1` gave A549 viability inactive, Nrf2 block 15µM, TrxR1 inh inconclusive and TrxR1 substrate inactive.
For C(=C\c1ccnc2ccccc12)/c1ccc(-[n+]2cc[n+](-c3ccc(/C=C/c4ccnc5ccccc45)cc3)cc2)cc1 the results were TrxR1 inh inactive and TrxR1 substrate inactive.
For O=C(NCCC(=O)N(Cc1ccco1)Cc1cccs1)c1ccccc1Cl the results were Mito fusion act inactive, A549 viability inactive, IDH1 R132H inh inactive, Nrf2 block inactive, TrxR1 inh inactive and TrxR1 substrate inactive.
For COc1ccc(-n2nnnc2SCC(=O)Nc2nc3c(s2)CCCC3)cc1 the results were Mito fusion act inactive, A549 viability inactive, IDH1 R132H inh inactive, Nrf2 block 16µM, TrxR1 inh inactive and TrxR1 substrate inactive.
COCCn1c(CNC(=O)c2cc(OC)c(OC)c(OC)c2)nc2cccnc21 was read as A549 viability inactive, IDH1 R132H inh inactive, TrxR1 inh inactive and TrxR1 substrate inactive.
For COc1ccc(NC(=O)c2cc3c(s2)CCC(C)C3)cc1S(=O)(=O)N1CCOCC1 (stereo not drawn) the results were Mito fusion act inactive, A549 viability inactive, IDH1 R132H inh inactive, Nrf2 block 18µM, TrxR1 inh inactive and TrxR1 substrate inactive.
O=[N+]([O-])c1cc(CN2CCOCC2)c2cccnc2c1O was read as Mito fusion act inactive, A549 viability inconclusive, IDH1 R132H inh inactive, Nrf2 block 23µM, TrxR1 inh inactive and TrxR1 substrate inactive.
`CCSc1ncc(Cl)c(C(=O)Nc2sc3c(c2C(=O)NCCOC)CCCC3)n1` gave TrxR1 inh inactive and TrxR1 substrate inactive.
For Cc1cc(C)cc(N2CCn3c2nc2c3c(=O)n(C/C=C/c3ccccc3)c(=O)n2C)c1 the results were A549 viability inactive, IDH1 R132H inh inactive, Nrf2 block inconclusive, TrxR1 inh inactive[11.4 µM] and TrxR1 substrate inactive.
For CCC(C)(C)NC(=O)c1cc(S(=O)(=O)N2CCc3ccccc32)cn1C the results were Mito fusion act inactive, A549 viability inactive, IDH1 R132H inh inactive, Nrf2 block inconclusive, TrxR1 inh inactive and TrxR1 substrate inactive.
`O=C1C=CC(=O)N1Cc1cccnc1` gave A549 viability inactive, IDH1 R132H inh inactive, Nrf2 block inactive, TrxR1 inh 79µM and TrxR1 substrate inactive.
`COc1ccc(S(=O)(=O)Nc2cc(Sc3ncn[nH]3)c(O)c3ccccc23)cc1` gave Mito fusion act inactive, A549 viability inconclusive, Nrf2 block inconclusive, TrxR1 inh inconclusive and TrxR1 substrate 50.1µM.
Screening COc1ccc(C(=O)NCC(=O)OC(C(=O)Nc2cc(C(F)(F)F)ccc2Cl)c2ccccc2)cc1OC (stereo not drawn) returned A549 viability inactive and Nrf2 block inactive.
Screening O=C1[C@@H]2C(c3cccnc3)=NO[C@@H]2C(=O)N1c1ccc2ccccc2c1 returned Mito fusion act inactive, A549 viability inactive, IDH1 R132H inh inactive, Nrf2 block inactive, TrxR1 inh 16µM and TrxR1 substrate inactive.
For CC1c2cc3c(cc2CCN1CC(=O)Nc1ccccc1)OCCCO3 (stereo not drawn) the results were Mito fusion act inactive, A549 viability inactive, IDH1 R132H inh inactive, Nrf2 block 18µM, TrxR1 inh inactive and TrxR1 substrate inactive.
O=C1c2ccccc2NC(c2ccc(OCc3ccccc3)c(OCc3ccccc3)c2)N1Cc1ccco1 (stereo not drawn) was read as A549 viability inactive, Nrf2 block inactive, TrxR1 inh inactive and TrxR1 substrate inactive.
CC(C)N(C(=O)[C@H]1C[C@H](CC(=O)NCc2ccco2)C(=O)N2CCc3c([nH]c4cc(-c5ccco5)ccc34)[C@]12C)C(C)C was read as A549 viability inactive, IDH1 R132H inh inactive, Nrf2 block 15µM, TrxR1 inh inactive and TrxR1 substrate inactive.
For COc1cc(/C=C/c2ccc(O)cc2)cc(OC)c1 the results were Mito fusion act inactive, A549 viability inactive, IDH1 R132H inh inactive, Nrf2 block inactive, TrxR1 inh inactive and TrxR1 substrate inactive.
For CCN(CC)S(=O)(=O)c1cc(NC(=O)Cc2n[nH]c(=O)c3ccccc23)ccc1C the results were Mito fusion act inactive, A549 viability inactive, IDH1 R132H inh inactive, Nrf2 block 26µM, TrxR1 inh inactive and TrxR1 substrate inactive.
`CCC(C)NC(=O)c1ccc(CNS(=O)(=O)c2ccc3c(c2)C(C)(C)C(=O)N3C)cc1` (stereo not drawn) gave Mito fusion act inactive, A549 viability inactive, IDH1 R132H inh inactive, Nrf2 block inactive, TrxR1 inh inactive and TrxR1 substrate inactive.
Screening COc1ccc(C2Nc3ccccc3C(=O)N2Cc2cccc(Cl)c2)cc1COc1ccc(NC(C)=O)cc1 (stereo not drawn) returned A549 viability inactive and Nrf2 block 23.1µM.
`CCc1nc2ccc(C(=O)NCCc3ccc(OC)c(OC)c3)cc2nc1CC` gave Mito fusion act inactive, A549 viability inactive, IDH1 R132H inh inactive, Nrf2 block inactive, TrxR1 inh inactive and TrxR1 substrate inactive.
`CCOC(=O)c1c(C)oc2ccc(N(C(=O)c3ccncc3)S(=O)(=O)c3ccc(F)cc3C)cc12` gave A549 viability inactive, IDH1 R132H inh inactive, Nrf2 block inconclusive, TrxR1 inh inactive and TrxR1 substrate inactive.
For CCc1nnc(NS(=O)(=O)c2ccc(NC(=S)NC(=O)/C=C/c3ccc([N+](=O)[O-])cc3)cc2)s1 the results were Mito fusion act inactive, A549 viability inactive, IDH1 R132H inh inactive, Nrf2 block inactive, TrxR1 inh inactive and TrxR1 substrate inactive.

Bioassay records deposited in PubChem by National Center for Advancing Translational Sciences (NCATS).
